# Compound activity as filed in PubChem.
# Shiga inhibitor: A qHTS for Small Molecule Inhibitors of Shiga Toxin; Vero cells, Shiga toxin protein synthesis inhibition reporter; inhibition, % at 38.7 µM; 290,000 compounds, 9.2% hits; AID 2315, 2010; in the data active = inhibition mostly above about 28%, no sharp cut-off; inactive = mostly below about 43%
# NS1 function inh: qHTS Assay for Inhibitors of Influenza NS1 Protein Function | Potency, µM (top dose mostly 46.1 µM) | 270,000 compounds, 0.4% hits | AID 2326, 2010; calls by dose curve; also: actives are rising curves; nearly all actives have a fitted effect of over 50% in size
#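 A cell-based growth assay was used: compounds that relieve NS1-induced slow growth of budding yeast raise OD600. Assay medium was yeast nitrogen base with ammonium sulphate and -URA supplement, pH 6.0, with 2% galactose.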
# CHX counter: Cycloheximide Counterscreen for Small Molecule Inhibitors of Shiga Toxin. 300,000 compounds, 12% hits. cell reporter, cycloheximide protein synthesis inhibition counterscreen. max response, %; in the data active = max response mostly above about 13%, no sharp cut-off; inactive = mostly below about 14%; also: read at 38.3 µM for the half of the compounds with a filed dose
# AmpC no deterg: qHTS Inhibitors of AmpC Beta-Lactamase (assay without detergent); Potency, µM (highest dose often 57.1 µM), actives largely listed as inhibitors; P00811; AID 485341, 2010; AmpC nitrocefin hydrolysis, absorbance 480 nm, 0.0001% Triton; 330,000 compounds, 0.52% hits; also: nearly all actives have a fitted effect of over 20% in size
# Target sequence (P00811 whole entry, looked up): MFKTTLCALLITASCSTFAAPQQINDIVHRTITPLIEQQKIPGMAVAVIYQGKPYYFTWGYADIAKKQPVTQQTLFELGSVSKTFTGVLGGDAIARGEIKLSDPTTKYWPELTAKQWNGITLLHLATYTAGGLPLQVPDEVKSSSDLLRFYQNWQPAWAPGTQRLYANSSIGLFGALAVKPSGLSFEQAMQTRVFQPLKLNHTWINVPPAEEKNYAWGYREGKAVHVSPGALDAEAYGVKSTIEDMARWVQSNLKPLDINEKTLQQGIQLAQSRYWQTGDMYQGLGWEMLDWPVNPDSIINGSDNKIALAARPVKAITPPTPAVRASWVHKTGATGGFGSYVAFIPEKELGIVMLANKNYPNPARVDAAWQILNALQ
#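 AmpC (5.3 nM in the dispensed reagent) in 20 mM phosphate pH 7.0 with 0.01% (detergent screen) or 0.0001% Triton X-100 was preincubated with compounds for 15 min at room temperature. Nitrocefin was then added from an 800 uM solution, and hydrolysis was followed at 480 nm.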
# AmpC detergent: qHTS Inhibitors of AmpC Beta-Lactamase (assay with detergent); Potency, µM (top dose mostly 114 µM), hits mostly inhibitors; AmpC hydrolysis of nitrocefin, absorbance 480 nm, 0.01% Triton; AID 485294, 2010; 370,000 compounds, 0.041% hits; also: nearly all actives have a fitted effect of over 25% in size
#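 AmpC (5.3 nM in the dispensed reagent) in 20 mM phosphate pH 7.0 with 0.01% (detergent screen) or 0.0001% Triton X-100 was preincubated with compounds for 15 min at room temperature. Nitrocefin was then added from an 800 uM solution, and hydrolysis was followed at 480 nm.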
# Flu NS1 inh: Assay for Inhibitors of Influenza NS1 Protein Function: Hit Validation; shares compounds with NS1 function inh; influenza NS1 function cell assay, 15-point titration; activity change, negative = inhibition, % at 32.9 µM; 1,400 tested, under 10 active; calls by dose curve
# Hits are given with their value; i = inactive; ? = inconclusive; nt = no result shown; + = active, no number; ! = not active in a repeat. The entries come from a sample that favours hits as a whole. Unless noted, calls follow the shape of the dose curve; as a rule, active = well fitted curve in the direction sought with a large enough effect; inconclusive = small, poorly fitted or top-dose-only effect, or another doubt; inactive = no such curve, though single readings can be large; an effect the other way counts as inactive or inconclusive.
SMILES,Shiga inhibitor,NS1 function inh,CHX counter,AmpC no deterg,AmpC detergent,Flu NS1 inh
Cc1nc2c(c(=O)n1CCC1=CCCCC1)c1nc3ccccc3nc1n2/N=C/c1ccco1,i,10µM,i,i,i,i
NC(=O)CSc1n[nH]c(=O)n1CCc1ccccc1,i,?,i,i,i,nt
O=C(N/N=C/c1ccc(O)cc1)c1cc(-c2ccc3c(c2)OCO3)n[nH]1,i,i,i,i,i,nt
CSCC[C@H](NC(=O)[C@H](Cc1ccccc1)NC[C@@H](NC[C@@H](N)CS)C(C)C)C(=O)O,i,nt,i,nt,nt,nt
Cc1ccc(-n2nnnc2SCC(=O)c2cc(C)n(-c3cc(C)on3)c2C)c(C)c1,i,?,i,i,i,i
C/C(=N\Nc1ccccc1)c1c(O)n(Cc2ccccc2)c(=O)[nH]c1=O,i,10µM,i,i,i,i
COc1cc2nc(N3CCN(C(=O)C4COc5ccccc5O4)CC3)nc(N)c2cc1OC (stereo unspecified),i,35µM!,i,i,i,i
CC(C)CCNC(=O)NC(=O)CSc1nnc2ccccn12,i,4.5µM,i,i,i,i
COc1cc(Cl)ccc1OCc1cc(C(=O)N2CCCCC2c2cccnc2)no1 (stereo unspecified),i,3.2µM,17,i,?,?
O=C(O)c1cccc(CN2C(=O)CSC2=O)c1,i,22.4µM,i,i,i,i
Cc1ccc(C)c(Cn2c(=O)cc(C(F)(F)F)c3c(C)nn(C)c32)c1,nt,nt,nt,nt,i,nt
Fc1ccc(Cn2nnnc2CN2CCC(n3nnc4cc(C(F)(F)F)ccc43)CC2)cc1,i,5µM,i,i,i,?
Cc1cc(NC(=O)c2cccnc2)ccc1NC(=O)c1cc2ccccc2o1,i,i,i,i,i,nt
O=C(CN(c1ccccc1)S(=O)(=O)c1ccccc1[N+](=O)[O-])NN=C1CCCCCCC1,i,1.3µM,i,i,i,?
Cc1cc(NC(=O)COc2ccccc2)cc(-c2nc3ccccc3o2)c1O,nt,nt,nt,nt,i,nt
O=C(CSc1nc(-c2ccccc2)c(-c2ccccc2)[nH]1)N1CCN(S(=O)(=O)c2ccccc2)CC1,i,3.5µM,i,i,i,i
O=C(Nc1ccc(Cl)c(Cl)c1)Nc1cc(S(=O)(=O)N2CCOCC2)ccc1N1CCCC1,i,11µM,i,i,?,i
CCc1ccc2oc(-c3cc(N)cc(C)c3O)nc2c1,80,14µM,36,i,?,i
COC(=O)c1cc(NC(=O)c2cc(C(C)(C)C)nn2Cc2ccc(F)cc2)ccc1N1CCOCC1,i,?,i,i,i,i
O=C(c1ccc2c(=O)n(CC3CCCO3)c(=S)[nH]c2c1)N1CCN(c2ccccc2)CC1 (stereo unspecified),i,?,i,i,i,i
N#CC(C#N)=Cc1cccn1-c1ccc(S(N)(=O)=O)cc1,i,?,i,i,i,i
c1cnc(SCCCOc2ccc3ccccc3c2)nc1,i,i,i,i,i,nt
COC(=O)c1ccccc1NC(=O)C1CCCCC1C(=O)O (stereo unspecified),i,5µM,i,i,?,i
CCOC(=O)c1c(C)[nH]c(C(=O)CN2C(=O)NC(C)(c3ccc4ccccc4c3)C2=O)c1C (stereo unspecified),i,?,i,i,?,i
Cc1noc(C)c1NC(=O)N(C)C[C@H]1Oc2ccc(NC(=O)NC3CCCCC3)cc2C(=O)N([C@H](C)CO)C[C@@H]1C,nt,nt,nt,i,nt,nt
SMILES,Shiga inhibitor,NS1 function inh,CHX counter,AmpC no deterg,AmpC detergent,Flu NS1 inh
COc1ccccc1NC(=O)CCn1cnc2onc(-c3ccc(F)cc3)c2c1=O,nt,nt,nt,nt,i,nt
COc1ccc(CC(=O)Nc2c(C(=O)Nc3ccc(F)cc3)oc3ccccc23)cc1OC,nt,nt,nt,nt,i,nt
CC(=O)NS(=O)(=O)c1ccc(NC(=O)c2cc(-c3ccc(C)cc3)nc3ccccc23)cc1,i,8.9µM,i,i,i,i
Cc1ccc(C(=O)N2CCN(C3c4cccc5cccc(c45)C3NS(=O)(=O)c3ccccc3)CC2)cc1 (stereo unspecified),i,11µM,i,i,i,i
Cc1ncc(CO)c(/C=N/NC(=O)c2ccoc2C)c1O,nt,nt,nt,i,i,nt
CN1CCc2cc(NC(=O)Nc3cccnc3)ccc21,nt,25µM,nt,nt,nt,i
COC(=O)C[N+](C)(C)CC#Cc1ccccc1,i,i,i,i,i,nt
COc1ccc(/C=C/C(=O)Nc2nc(-c3cccs3)ns2)cc1,nt,nt,nt,nt,i,nt
C[C@H](NC(=O)c1[nH]cnc1C(=O)Nc1ccc(CNC(=O)OC(C)(C)C)cc1)C(=O)OC(C)(C)C,i,i,i,i,i,nt
Cc1c(CC(=O)N[C@@H](C)C(=O)O)c(=O)oc2cc3c(cc12)CCC(C)(C)O3,i,i,i,i,i,nt
COc1ccc(CNc2nc3ccccc3n2C(C)C)cc1,i,i,i,i,?,nt
Cc1ccsc1/C=C(\C(=O)c1ccc(OC(C)C)cc1)c1nc2ccccc2o1,+,14µM,122,i,i,i
CC(=O)Nc1cccc(/C(C)=N/NC(=O)c2ccc(Cl)cc2Cl)c1,i,i,i,i,i,nt
CCOc1ccc(C(=O)Cn2cnnc2C#N)cc1,i,?,i,i,?,i
COc1ccc(-c2csc(NC(=S)NC(=O)/C=C/c3ccco3)n2)cc1OC,i,i,i,i,i,nt
Cc1ccc(/C=N/NC(=O)c2ccc(C(=O)N/N=C/c3ccc(C)s3)o2)s1,i,i,i,i,i,nt
Cc1ccc(-n2nc(C)c3c2OC(N)=C(C#N)C3c2ccoc2)cc1 (stereo unspecified),i,2.51µM,24.8,i,i,i
CN(C)C(CNC(=O)c1cc(Br)ccc1Cl)c1ccco1 (stereo unspecified),i,2µM,i,i,i,i
O=C(/C=C/c1ccco1)NC(=S)Nc1cccc([N+](=O)[O-])c1,i,22.4µM,i,i,i,i
Nc1ccc(N2CCOCC2)cc1C(F)(F)F,i,i,i,i,i,nt
COc1ccc(CCNC(=O)c2ccccc2NS(=O)(=O)c2cc(C(=O)O)ccc2OC)cc1,i,?,i,i,i,i
COc1ccc(NS(=O)(=O)c2ccc(OCC(=O)N3CCCC3)cc2)cc1,i,?,i,i,i,i
Cc1nn(C)c2c1c(-c1ccccc1)cc(=O)n2C(C)C(=O)NCCc1ccc(Cl)cc1 (stereo unspecified),nt,nt,nt,nt,i,nt
O=c1cc(-c2ccc(F)cc2)[nH][nH]1,i,13µM,i,i,i,i
COCC(=O)NNC(=O)c1ccccc1OC,i,i,i,i,i,nt
CCN(CC)c1nc2c(c(=O)[nH]c(=O)n2C)n1CCCc1ccccc1,i,i,i,i,i,nt
Oc1ccccc1Nc1ccccn1,i,?,i,i,i,i
